Bioassay records deposited in PubChem BioAssay by National Center for Advancing Translational Sciences (NCATS).
Hits are enriched below; roughly 21% of the tested compounds scored in any of these assays.
DT40 TDP1 no CPT: qHTS for Inhibitors of human tyrosyl-DNA phosphodiesterase 1 (TDP1): qHTS in cells in absence of CPT | DT40 Tdp1-/- hTDP1 cells, no CPT, ATP luminescence, 48 h | Potency, µM (titrated, usually from 46.2 µM), inactives show at the top dose activity change, negative = growth inhibition, actives largely listed as inhibitors | hit rate 15% among 420,000; also: potency is read from the fitted curve at half-maximal effect; nearly all actives have a fitted effect of over 55% in size
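Luminescent ATP content (CellTiter-Glo) served as the growth readout. Knockout chicken DT40 cells expressing human TDP1 were exposed to compounds without camptothecin for a minimum 48 hr at 37 °C.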
TDP1 cell CPT: qHTS for Inhibitors of human tyrosyl-DNA phosphodiesterase 1 (TDP1): qHTS in cells in presence of CPT | chicken DT40 Tdp1-/-;hTDP1 cells + 20 nM CPT, ATP luminescence, 48 h | Potency, µM (highest dose often 46.2 µM), for inactives: at the highest dose activity change, negative = growth inhibition, most hits filed as inhibitors | hit rate 12% among 420,000 | AID 686979, 2013; also: potency is read from the fitted curve at half-maximal effect; nearly all actives have a fitted effect of over 55% in size
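Chicken DT40 Tdp1-/- cells complemented with human TDP1, 400 cells/well, exposed to compounds plus 20 nM camptothecin for at least 48 h at 37 C; viability read as ATP content by CellTiter-Glo luminescence.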
RORgamma inh: qHTS for inhibitors of ROR gamma transcriptional activity | Nuclear receptor ROR-gamma (Mus musculus), P51450 | Drosophila S2 Gal4-RORgamma UAS-luciferase reporter, 20 h | Potency, µM (titrated, usually from 53.6 µM), inactives show at the top dose activity change, negative = inhibition, usual class: inhibitors | hit rate 5.4% among 310,000; also: potency is read from the fitted curve at half-maximal effect; nearly all actives have a fitted effect of over 60% in size
Target sequence (P51450 whole entry, looked up, the tested form may be a part): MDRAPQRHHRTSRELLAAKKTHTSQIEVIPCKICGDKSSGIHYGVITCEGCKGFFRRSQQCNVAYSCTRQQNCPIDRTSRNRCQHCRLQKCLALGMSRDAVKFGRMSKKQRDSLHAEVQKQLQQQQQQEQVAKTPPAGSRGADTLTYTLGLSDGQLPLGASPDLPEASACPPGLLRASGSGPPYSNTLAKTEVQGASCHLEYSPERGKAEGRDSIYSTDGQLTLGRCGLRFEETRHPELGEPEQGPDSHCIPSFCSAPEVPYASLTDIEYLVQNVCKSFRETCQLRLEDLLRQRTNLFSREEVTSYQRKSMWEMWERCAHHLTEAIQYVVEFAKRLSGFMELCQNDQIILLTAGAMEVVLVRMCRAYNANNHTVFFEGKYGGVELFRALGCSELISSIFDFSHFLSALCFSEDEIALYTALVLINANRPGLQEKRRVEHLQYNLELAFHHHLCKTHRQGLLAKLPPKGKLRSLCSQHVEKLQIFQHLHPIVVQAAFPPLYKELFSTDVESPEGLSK
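Stable Schneider cell line, Gal4 DNA-binding domain fused to ROR gamma, UAS-luciferase. Cmpd 1 hr RT → CuSO4 700 uM final → 20 hr RT → luciferase reagent 10 min → luminescence.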
Gal4-VP16 FLuc: VP16 counterscreen qHTS for inhibitors of ROR gamma transcriptional activity; Drosophila S2 Gal4-VP16 UAS-luciferase, luminescence, 20 h; Potency, µM (doses to about 53.6 µM), for inactives: at the highest dose activity, negative = inhibition, usual class: inhibitors; hit rate 3.5% among 310,000;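 also: Gal4-VP16 expression switched on by copper sulfate through the metallothionein promoter; potency is read from the fitted curve at half-maximal effect; nearly all actives have a fitted effect of over 50% in size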
IL-1B inflam inh: qHTS for Inhibitors of Inflammasome Signaling: IL-1-beta AlphaLISA Primary Screen; THP-1 LPS/ATP IL-1B secretion, AlphaLISA, 16 h; active compounds read low; activity change, % at 57.5 µM; hit rate 4.7% among 360,000; AID 743279, 2014; in the data active = activity change below about -50%; inconclusive = mostly about -30% to -49%
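THP-1 cells pretreated 1 hr with compounds (up to 57.5 uM final), then stimulated with LPS (250 ng/mL final) plus ATP (1.25 mM final); secreted IL-1B measured by AlphaLISA after 16 hr, decreased signal indicating inhibition.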
ELG1 DNA repair: qHTS screen for small molecules that inhibit ELG1-dependent DNA repair in human embryonic kidney (HEK293T) cells expressing luciferase-tagged ELG1; HEK293T ELG1-luciferase reporter, luminescence, 16 h; DNA damage induced by 5-fluorouridine; Potency, µM (doses to about 46.1 µM), for inactives: at the highest dose activity change, negative = inhibition, usual class: inhibitors; hit rate 2.3% among 330,000; AID 504467, 2011; also: potency is read from the fitted curve at half-maximal effect; nearly all actives have a fitted effect of over 55% in size
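In this reporter screen, reduction of luminescence relative to DMSO vehicle indicated activity. Compounds and 5-fluorouridine were added together to 2,000 cells per well, incubated for 16 hr at 37 °C, then developed with ONE-Glo.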
Starred values were filed as active, the others as inactive; ? = inconclusive; . = no result given; [ ] = remark or other dose. Unless noted, calls follow the shape of the dose curve; as a rule, active = well fitted curve in the direction sought with a large enough effect; inconclusive = small, poorly fitted or top-dose-only effect, or another doubt; inactive = no such curve, though single readings can be large; an effect the other way counts as inactive or inconclusive. % is scaled to controls: 0 for no effect and ±100 for the full control effect.

SMILES	DT40 TDP1 no CPT	TDP1 cell CPT	RORgamma inh	Gal4-VP16 FLuc	IL-1B inflam inh	ELG1 DNA repair
CCCOc1ccccc1C(=O)N(Cc1ccc(C)o1)C1CCS(=O)(=O)C1 (stereo unspecified)	?	-28.6%	-9.0%	2.2%	6.8	15.0%
COC(=O)CC1C2(C)CC34OC5(C)O[C@@]6(C7/C(=C(/OC)C(C)C)C(=O)OC(c8ccoc8)[C@@]7(C)C(OC(=O)C(C)C)C(OC)[C@]6(O5)[C@@]13C)C(OC)[C@]4(OC)C2OC(C)=O (stereo partly specified)	13µM*	8.2µM*	16.3%	2.7%	.	.
O=C1CN(c2ccc(Cl)cc2)C2(CCCCC2)S1	?	29.1µM*	?	1.9%	2.8	0.3%
CCOC(=O)C1=C(NC#N)OC(C)=C(C)C1c1ccc(O)cc1 (stereo unspecified)	20.6µM*	23.1µM*	-5.3%	-13.2%[0.365 µM]	14.9	4.3%
O=C(NCCNC(=O)c1cc(OCC(F)(F)F)ccc1OCC(F)(F)F)Nc1ccc(OC(F)(F)F)cc1	23.1µM*	?	34.1%	-18.7%	65.2	?
C=C(C)C(=O)Oc1ccc(N=Nc2ccc(C)cc2)ccc1=O	2.91µM*	10.3µM*	.	.	?	.
COc1cccc(/C=C(\C#N)c2nc3ccc(C)cc3[nH]2)c1	18.4µM*	18.4µM*	.	.	.	.
N#Cc1cccc(NC(=O)N2CCC3(CC2)CCN(C(=O)c2ccco2)CC3)c1	?	-16.0%	31.8%	0.4%	.	.
CC(Sc1nc2ccccc2s1)C(=O)NC1CCCc2ccccc21 (stereo unspecified)	23.1µM*	?	10.2%	-12.8%	?	-3.7%
CCOC(=O)C1(C)CCN1C(=O)c1ccc(C(=O)OC)cc1 (stereo unspecified)	-24.5%	?	.	.	18.9	.
COC(=O)C1=CN(c2ccc(OC)cc2)C(N)=C(C#N)C1c1ccc(OC)cc1 (stereo unspecified)	?	10.3µM*	.	.	?	.
Cc1ccc(NC(=O)c2cc(-c3ccco3)on2)cc1	?	14.6µM*	21.2%	-23.7%	-27.1	?
O=C(Cc1ccccc1)NCC1COc2ccccc2O1 (stereo unspecified)	-13.0%	3.8%	.	.	1.7	.
CCOC(=O)C1=C(c2ccccc2)NC(=O)NC1c1cc(OC)c(OC)c(OC)c1 (stereo unspecified)	0.1%	-13.8%	.	.	2.7	-2.1%
COc1cc(/C=C(\C#N)c2nc3ccc(C)cc3[nH]2)ccc1OCc1ccc(C)cc1	8.2µM*	11.6µM*	.	.	.	.
O=c1c2ccccc2nc2c3ccccc3c(Cl)nn12	.	.	?	3.0%	.	-2.3%
COC1=C(Nc2ccc(OC)cc2)C(=O)c2ccccc2C1=O	14.6µM*	29.1µM*	4.8%	-3.1%	?	28.0%
Cc1nc2ccc(NC(=O)c3ccc([N+](=O)[O-])cc3)cc2[nH]1	16.4µM*	?	?	?	3.2	?
CC(=O)Nc1nnc([N+](=O)[O-])s1	18.4µM*	18.4µM*	.	.	7.2	.
O=C(CN1CCCc2ccccc21)N/N=C/c1ccccc1O	4.11µM*	-99.1%	0.251µM*	0.316µM*	40.3	?
Cc1cc(N/N=C/c2cccc(Br)c2)nc2ccccc12	-24.7%	-22.2%	11.2µM*	?	-11.4	?
COc1ccc(C(=O)O)c(O)c1OC	35.5%	13.0%	5.5%	-3.6%	.	.
CC(C)(C)OC(=O)N1CCC(c2c(C(=O)N3CCCCC3)cnn2-c2ccc(F)cc2)CC1	?	0.3%	.	.	.	.
Cc1cccc(NC(=O)CSc2nc(=O)n(CCN3CCOCC3)c3c2CCC3)c1	-2.7%	0.0%	.	.	.	.
COc1cc(OC)nc(NC(=S)NC(=O)c2ccccc2)n1	?	-21.2%	5.01µM*	?	3.4	4.9%
SMILES	DT40 TDP1 no CPT	TDP1 cell CPT	RORgamma inh	Gal4-VP16 FLuc	IL-1B inflam inh	ELG1 DNA repair
N#Cc1cccc(NC(=O)c2cc(C3CCCCN3C(=O)c3ccccc3)on2)c1 (stereo unspecified)	10.3µM*	18.4µM*	.	.	9.1	.
COc1ccc(CNC(=O)COC(=O)c2ccc(C)c(S(=O)(=O)N3CCOCC3)c2)cc1	-8.9%	-2.2%	.	.	-7.8	-17.9%
COc1ccc(-n2c(C)c(C)c3c(NCCCO)ncnc32)cc1	?	1.6%	19.5%	-0.5%	1.1	?
O=C(Nc1nnc(-c2ccccc2)o1)C1CCCN1S(=O)(=O)c1cccs1 (stereo unspecified)	?	-29.4%	.	.	-59.3*	-10.3%
COc1ccc(NC(=O)CCC2COc3ccccc3O2)c(OC)c1 (stereo unspecified)	?	8.5%	12.4%	11.1%	-1.8	-1.6%
O=C(NCc1nnc2c(C(F)(F)F)cc(Cl)cn12)c1ccc2c(c1)OCO2	-24.3%	-20.6%	13.1%	5.3%	-3.8	12.4%
CCN(CC)S(=O)(=O)c1ccc2c(c1)c(=O)c(C(=O)N1CCN(c3ccc(OC)cc3)CC1)cn2C	?	-0.5%	.	.	.	.
O=C(/C=C/c1ccco1)NC(=S)Nc1ccc(C(=O)O)cc1	-12.7%	-24.4%	-13.0%	5.6%	-19.3	?
O=C(N=C1N=C2C=CC(Br)=CN2Cc2ccccc21)c1ccc([N+](=O)[O-])cc1[N+](=O)[O-]	?	-16.4%	-20.0%	-17.8%	23.9	?
CN(CC(O)CON=C1c2ccccc2-c2ccccc21)S(=O)(=O)c1ccc(Br)cc1 (stereo unspecified)	?	16.4µM*	29.2%	?	?	20.6µM*
COc1cc(C#Cc2ccc3cc(C(C)(C)O)oc(=O)c3c2)cc(OC)c1	?	?	.	.	-4.5	11.3%
CC(=O)Oc1ccc2ccccc2c1C(NC(=O)Cc1ccccc1)c1ccc(Cl)cc1 (stereo unspecified)	20.6µM*	?	?	?	-18.0	-19.3%
COc1ccc(S(=O)(=O)N(CC(=O)NCc2ccccc2)c2ccc(C)cc2)cc1OC	6.51µM*	?	.	.	.	.
